Measured values as given in PubChem BioAssay (NCI).
Values joined by “and” are separate entries in the source; they are usually repeats but may differ in a detail not shown here. Equal values may be shown once. Compounds without any hit were thinned out: in the full panel of roughly 79,000, 15% have a hit. A number with no mark means an inactive call. Active and inactive are the calls of the source. Rule as the data show it: active = growth inhibition above about 70%; inactive = the rest.

Experiment: NCI Yeast Anticancer Drug Screen. Data for the mlh1 rad18 strain (AID 175)
Conditions: S. cerevisiae mlh1 rad18 strain growth inhibition, hits give high values
Protocol: Growth inhibition of yeast strains with defined genetic alterations is measured as a screen for potential anti-cancer activity. Selected strains with alterations in DNA damage repair or cell cycle control were exposed to compounds and growth inhibition was measured relative to vehicle treated controls. The strain used in this assay is mlh1 rad18

[1] = at 5.0 µM (retest, dose inferred, filed as 0.5)
[2] = at 50.0 µM (retest, dose inferred, filed as 5.0)

| SMILES | growth inhibition [1] | growth inhibition [2] | growth inhibition (at 50.0 µM) |
| --- | --- | --- | --- |
| CCSc1c2ccccc2c(-c2nc(F)nc(F)n2)n1CCc1ccccc1 | -12% | 77% (active) | 81.3% (active) |
| CC(=O)O/N=C/c1c2ccccc2cc2ccccc12 | 80% (active) | 92% (active) | 33% |
| Cc1ccc2oc(-c3cccc(N)c3)nc2c1 | -7% | 28% | -6% |
| C[Si](C)(C)Cc1ccccc1C(=O)O | -2% | 83% (active) | 98.2% (active) |
| O=S(=O)(O)c1ccc2c(N=Nc3c(O)ccc4ccccc34)cccc2c1 | 9% | 80% (active) | 87.9% (active) |
| S=C1NC2=C(CSC/C2=C\c2ccc(Cl)cc2)C(c2ccc(Cl)cc2)N1 (configuration not stated) | 16% | 96% (active) | 90.7% (active) |
| CCCC(=O)OC(OC(=O)CCC)c1ccc([N+](=O)[O-])o1 | 22% | 71% (active) | 35.1% |
| Clc1ccc(C(c2ccc(Cl)cc2)N2CCNCC2)cc1 | 45% | 96% (active) | 92.3% (active) |
| Cc1cnc(/C=N\NC(N)=S)c2cccc(N)c12 | 17% and 23% | 85% (active) and 82% (active) | 75.2% (active) and 89% (active) |
| CCOC(=O)/C=C1\CCCn2c1ncc(C(=O)OCC)c2=O | 8% | 48% | 89.8% (active) |
| CN(C)CCNC(=O)c1cccc2nc3c4ccccc4c4ccccc4c3nc12 | 40% | 97% (active) | 95.2% (active) |
| c1ccc(C2=NNC3c4ccccc4-c4ccccc4N3C2)cc1 (configuration not stated) | 11% | 50% | 34% |
| O=[N+]([O-])c1cccc2nc3ccccc3c(NCCC[N+]3([O-])CCOCC3)c12 | 71% (active) | 98% (active) | 94.5% (active) |
| [O-]c1c2cc(-[n+]3c(-c4ccccc4)cc(-c4ccccc4)cc3-c3ccccc3)cc1COCCOCCOCCOCCOC2 | 0% | 70% (active) | 72.2% (active) |
